In the library only some 19% were active in any assay of this set; here they are far more common.
HT1080 IDH1KD tx = qHTS for induction of synthetic lethality in tumor cells producing 2HG: qHTS for the HT-1080-IDH1KD cell line; Potency, µM (series often up to 46.1 µM), for inactives: top-dose activity, negative = toxicity, usual class: cytotoxic; HT-1080 IDH1 knockdown viability, ATP luminescence, 48 h; actives 2% (n = 360,000);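 also: potency is read from the fitted curve at half-maximal effect; 0% = DMSO wells and -100% = cell-free medium wells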
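CellTiter-Glo luminescence after 48 h compound exposure at 37 degrees C of IDH1-knockdown HT-1080 cells in 5% FBS RPMI. %Activity scaled between DMSO wells and cell-free media wells, with curves fitted and assigned curve classes.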
DT40 TDP1 CPT = qHTS for Inhibitors of human tyrosyl-DNA phosphodiesterase 1 (TDP1): qHTS in cells in presence of CPT. chicken DT40 Tdp1-/-;hTDP1 cells + 20 nM CPT, ATP luminescence, 48 h. AID 686979, 2013. Potency, µM (top dose mostly 46.2 µM), inactives show at the top dose activity change, negative = growth inhibition, hits mostly inhibitors. actives 12% (n = 420,000); also: potency is read from the fitted curve at half-maximal effect; nearly all actives have a fitted effect of over 55% in size
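Chicken DT40 Tdp1-/- cells complemented with human TDP1, 400 cells/well, exposed to compounds plus 20 nM camptothecin for at least 48 h at 37 C; viability read as ATP content by CellTiter-Glo luminescence.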
HT1080NT lethal = qHTS for induction of synthetic lethality in tumor cells producing 2HG: qHTS for the HT-1080-NT fibrosarcoma cell line | HT-1080-NT fibrosarcoma viability, CellTiter-Glo ATP luminescence, 48 h | Potency, µM (top dose mostly 46.1 µM), without a hit: at the highest dose activity, negative = less viability, actives largely listed as cytotoxic | actives 1.6% (n = 360,000);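 also: NT is the 2HG producing partner of a matched IDH1 knockdown line; potency is read from the fitted curve at half-maximal effect; 0% = DMSO-treated cells and -100% = media-only wells without cells; nearly all actives have a fitted effect of over 55% in size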
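A 48-hour cytotoxicity screen used HT-1080-NT cells plated 2 hours before compound delivery. ATP-based CellTiter-Glo luminescence measured viability, normalized to DMSO and no-cell controls.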
TDP1 cell noCPT = qHTS for Inhibitors of human tyrosyl-DNA phosphodiesterase 1 (TDP1): qHTS in cells in absence of CPT; actives 15% (n = 420,000); Potency, µM (doses to about 46.2 µM), inactives show at the highest dose activity change, negative = growth inhibition, usual class: inhibitors; AID 686978, 2013; DT40 Tdp1-/- hTDP1 cells, no CPT, ATP luminescence, 48 h; also: potency is read from the fitted curve at half-maximal effect; nearly all actives have a fitted effect of over 55% in size
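Seeded 400 DT40-hTDP1 cells/well (vehicle DMSO, no 20 nM CPT); pinned compounds; ≥48 hr at 37 °C; CellTiter-Glo luminescence as viability measure.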
IL-1B inflam inh = qHTS for Inhibitors of Inflammasome Signaling: IL-1-beta AlphaLISA Primary Screen | actives 4.7% (n = 360,000) | activity change, % at 57.5 µM | THP-1 LPS/ATP IL-1B secretion, AlphaLISA, 16 h; stronger effect = lower value; in the data active = activity change below about -50%; inconclusive = mostly about -30% to -49%
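THP-1 cells pretreated 1 hr with compounds (up to 57.5 uM final), then stimulated with LPS (250 ng/mL final) plus ATP (1.25 mM final); secreted IL-1B measured by AlphaLISA after 16 hr, decreased signal indicating inhibition.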
The depositor's hits bear a star; ? = inconclusive; · = no result shown. Unless noted, calls follow the shape of the dose curve; as a rule, active = well fitted curve in the direction sought with a large enough effect; inconclusive = small, poorly fitted or top-dose-only effect, or another doubt; inactive = no such curve, though single readings can be large; an effect the other way counts as inactive or inconclusive. Unless noted, % is scaled to controls: 0 for no effect and ±100 for the full control effect.

SMILES	HT1080 IDH1KD tx	DT40 TDP1 CPT	HT1080NT lethal	TDP1 cell noCPT	IL-1B inflam inh
CC(C)(C)OC(=O)C[C@@H]1C/C=C\C[C@H](CC(=O)N(CCO)Cc2ccccc2)C(=O)NCCOC1=O	11%	-26%	11%	-24%	13
CNC(=O)C(=O)NCC1CCCN1S(=O)(=O)c1cccs1 (stereo not given)	11%	11%	13%	-4%	35
Cc1cccc(OCCSc2nnc(-c3ccoc3C)n2C)c1	13%	23µM*	6%	21µM*	-1
Cc1cccc(-c2nc(NCCCN3CCOCC3)c3ccccc3n2)c1	?	18µM*	?	?	-29
COc1ccc(N2C(=O)CN(Cc3ccc(OC)c(OC)c3)C2=S)cc1	-16%	-75%	-28%	?	-13
Cc1ccc(-n2cnc3cc(C(=O)NCc4ccc(F)cc4)ccc32)c(C)c1	·	21µM*	·	?	·
CC1CCc2cc(F)ccc2N1S(=O)(=O)c1ccc(Cl)nc1 (stereo not given)	?	15µM*	-13%	?	0
CCOC(=O)C1=C(CS(=O)(=O)c2ccc(F)c(C)c2)NC(=O)NC1c1ccccc1OC (stereo not given)	·	29µM*	·	?	·
CCOC(=O)c1cc(CC)sc1NC(=O)C1CC(=O)NN1Cc1ccccc1 (stereo not given)	21µM*	?	?	16µM*	-60*
CCCOc1ccc(C(F)(F)F)cc1NS(=O)(=O)c1ccc(Cl)nc1	?	15µM*	?	?	-65*
CCC(CO)NCc1ccccc1OC(C)C (stereo not given)	6%	3%	23%	11%	-13
O=S1(=O)CCC(SCc2nc3sccn3c2Br)C1 (stereo not given)	-3%	-17%	6%	-7%	11
COc1ccc(N2C(=O)CSC23C(=O)N(CC(N)=O)c2ccccc23)cc1 (stereo not given)	·	18%	·	-6%	·
CCCS(=O)(=O)NC(=O)C1(C)CCN(C(=O)C2(c3ccc(Cl)cc3)CCCC2)C1 (stereo not given)	5%	-22%	19%	-6%	0
COc1ccc(-c2cn(Cc3ccc(C(=O)NCc4ccc(C)cc4)cc3)c(C(C)N)n2)cc1 (stereo not given)	-5%	?	-8%	?	?
CCn1c(=O)c(CCC(=O)NCCN2CCOCC2)c(C)c2c(C)nn(-c3cccc(C)c3)c21	-1%	?	-1%	16µM*	-5
O=C(Nc1ccc2nc(SCC(=O)N3CCCC3)sc2c1)c1ccccc1	·	1%	·	1%	·
Cc1c(C(=O)Nc2ccc(F)cc2)oc2ccc(S(=O)(=O)N3CCCCCC3)cc12	·	18µM*	·	18µM*	·
CC(C)c1cccc(C(C)C)c1NC(=O)OC1CCCCC1	10%	?	23%	?	2
Cn1c(=O)[nH]c(=O)c2c1nc(N1CCCCCC1)n2CCOc1ccccc1	-1%	-26%	9%	23µM*	17
CCOC(=O)Cc1csc(NC(=O)/C=C/c2ccco2)n1	-4%	-11%	-19%	-11%	-9
CC1CCc2c(sc3nnn(CC(=O)Nc4cccc(C(F)(F)F)c4)c(=O)c23)C1 (stereo not given)	·	?	·	21µM*	·
CCc1ccc(CNC(=O)Cc2ccc(NC(=O)N3CCSc4ncccc43)cc2)cc1	·	26µM*	·	23µM*	·
COc1ccc(NC(=O)Nc2ccc(Cc3ccncc3)cc2)c(OC)c1	-10%	3%	0%	7%	-51*
COc1ccc(NCC(=O)Nc2cccc(C(F)(F)F)c2)cc1S(=O)(=O)N1CCOCC1	-1%	?	-3%	?	-1
SMILES	HT1080 IDH1KD tx	DT40 TDP1 CPT	HT1080NT lethal	TDP1 cell noCPT	IL-1B inflam inh
COc1cccc(CNC(=O)c2c(OC)cc(=O)n3c2CCN(C(=O)C2CC24CCCCC4)CC3)c1 (stereo not given)	·	0%	·	-15%	·
O=C(Nc1cccc(Cl)c1)N(CCN1CCOCC1)Cc1cccc(Cl)c1	?	?	?	?	-76*
COc1ccc(CCNC(=O)Cc2c(C)c3c(cc(C)c4c(C)c(C)oc43)oc2=O)cc1	·	-4%	·	3%	·
Cn1c(=O)c2c(-c3ccccc3Cl)n(Cc3ccc(Cl)cc3)cc2n(C)c1=O	·	8.2µM*	·	6.5µM*	·
CCS(=O)(=O)c1nc(S(=O)(=O)c2ccc(Cl)cc2)c(N2CCc3ccccc3C2)s1	-5%	?	-1%	?	13
O=C(O)CSc1ncnc2scc(-c3ccccc3)c12	17%	10%	10%	2%	7
O=C(CCNS(=O)(=O)c1ccc(Cl)cc1)NCc1cccs1	3%	?	0%	-25%	-14
O=C(CSc1nc2ccccc2n1Cc1ccccc1)NCc1ccccc1	·	-24%	·	23µM*	·
O=C(NNC(=O)C1CC(c2cccs2)=NO1)NC1CCCCC1 (stereo not given)	10%	1%	0%	1%	-9
O=[N+]([O-])c1cc(/C=N/NC(=S)Nc2ccccc2Cl)ccc1Cl	?	?	?	12µM*	-86*
CN(Cc1ccccc1F)c1ncnc2sccc12	-27%	?	-22%	21µM*	27
CCOc1ccc(CCNC(=O)c2ccc(-n3c(C)cc4c3CCC(C)C4)cc2)cc1OCC (stereo not given)	·	15µM*	·	15µM*	·
COc1ccc(NC(=O)c2cccc(S(=O)(=O)NCc3ccccc3)c2)cc1S(N)(=O)=O	4%	8%	2%	6%	18
COc1ccc(Cc2cnc(N)s2)cc1	4%	-6%	8%	-7%	-4
CSc1nc2c(c(=O)[nH]c(=O)n2C)n1CCCc1ccccc1	-4%	?	-2%	-23%	35
N#Cc1ccsc1NC(=O)CN1CCN(c2ccc(O)cc2)CC1	-6%	?	?	10µM*	0

Screening data as filed in PubChem.
